From the supplement of paper PMC10037445 come the findings set out here.

Whole data set: some 2,900 compounds, median “NF-kB SEAP reporter activity, fold change vs agonist alone” near 0.99, cut for the highest 2% near 2.6. Many of the other results were omitted from the sample, so the highest values are more common in it than they were.

Assay [1] relates to RAW-Dual. The assay is described as follows: NF-kB SEAP reporter activity, fold change vs agonist alone; higher = enhanced NF-kB activity. Put shortly: (§1)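 Reporter activity is given as fold change relative to agonist-alone wells. To measure it, 50 nL of library stock was pin-tooled onto RAW-Dual macrophages (50,000 cells/well, DMEM, 384-well plates), a PRR agonist followed 1 h later, and cells stayed at 37 °C, 5% CO2. Twenty hours on, supernatant was assayed for IRF (QuantiLuc luminescence) and NF-κB (QuantiBlue, 620 nm absorbance), and wells under 70% of agonist-control IncuCyte confluency in both mask sets were marked cytotoxic.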

Assay [2] relates to RAW-Dual. The assay is described as follows: NF-kB SEAP reporter activity, fold change vs agonist alone; cytotoxicity flag (confluency mask): cytotoxic (confluency <70% of control); higher = enhanced NF-kB activity. The method in brief: as §1
Assay [3] has as its system RAW-Dual. The assay is described as follows: NF-kB SEAP reporter activity, fold change vs agonist alone; cytotoxicity flag (confluency mask): not cytotoxic; higher = enhanced NF-kB activity. The method in brief: as §1
[4] abbreviates: library stock concentration (final ~1000-fold dilution): 10 mM, cytotoxicity flag (confluency mask): cytotoxic (confluency <70% of control), agonist: Imiquimod (TLR7) […].
The mark [5] stands for this setting: library stock concentration (final ~1000-fold dilution): 10 mM, cytotoxicity flag (confluency mask): cytotoxic (confluency <70% of control), agonist: MPLA (TLR4) […].
The mark [6] stands for this setting: agonist: ODN 1826 (TLR9) 0.5 ug/mL.
Where [7] appears, read: agonist: Pam2CSK4 (TLR2/6) 0.1 ug/mL.
Setting [8] is: agonist: Pam3CSK4 (TLR2/1) 0.1 ug/mL.
Where [9] appears, read: library stock concentration (final ~1000-fold dilution): 10 mM, cytotoxicity flag (confluency mask): not cytotoxic, agonist: Imiquimod (TLR7) […].
The mark [10] stands for this setting: library stock concentration (final ~1000-fold dilution): 10 mM, cytotoxicity flag (confluency mask): not cytotoxic, agonist: MPLA (TLR4) […].

Regarding `COc1ncc(-c2cc(-c3ncc(CN4CC(C)OC(C)C4)o3)c3cn[nH]c3c2)cc1NS(C)(=O)=O` (stereo unspecified), the entries for the “NF-kB SEAP reporter activity” value in the assay with RAW-Dual [1] (setting [4]) and in the assay on RAW-Dual [1] (setting [5]) were 0.604 and 2.18, respectively.
In the case of `COc1ncc(-c2cc(-c3ncc(CN4CC(C)OC(C)C4)o3)c3cn[nH]c3c2)cc1NS(C)(=O)=O` (stereo unspecified) (library stock concentration (final ~1000-fold dilution): 10 mM), the “NF-kB SEAP reporter activity” value turned out to be 5.18 with RAW-Dual [2] (agonist: LPS (TLR4) 0.1 ug/mL), 0.639 in the assay with RAW-Dual [2] (setting [6]), 1.01 in the assay with RAW-Dual [2] (setting [7]) and 1.39 in the assay on RAW-Dual [2] (setting [8]).
As to `Cc1ccc(NCCN(C)CCNc2ccnc3cc(Cl)ccc23)c2c(=O)c3ccccc3sc12` (library stock concentration (final ~1000-fold dilution): 2 mM), the “NF-kB SEAP reporter activity” value with RAW-Dual [3] (agonist: LPS (TLR4) 0.1 ug/mL) is 1.45; in the assay with RAW-Dual [3] (setting [6]), 1.04; in the assay with RAW-Dual [3] (setting [7]), 0.845; with RAW-Dual [3] (setting [8]) it was 1.06.
Turning to `CN(CCNCc1cn(Cc2ccc(Cl)cc2)nn1)CCNc1ccnc2cc(Cl)ccc12.O=C(O)C(F)(F)F`, the “NF-kB SEAP reporter activity” value in the assay on RAW-Dual [1] (setting [4]) is 1.52; in the assay on RAW-Dual [1] (setting [5]) it was 2.19.
For `Cc1ccc(NCCN(C)CCNc2ccnc3cc(Cl)ccc23)c2c(=O)c3ccccc3sc12`, the “NF-kB SEAP reporter activity” value in the assay with RAW-Dual [1] (library stock concentration (final ~1000-fold dilution): 2 mM, cytotoxicity flag (confluency mask): not cytotoxic, agonist: Imiquimod (TLR7) […]) is 0.907; in the assay with RAW-Dual [1] (library stock concentration (final ~1000-fold dilution): 2 mM, cytotoxicity flag (confluency mask): not cytotoxic, agonist: MPLA (TLR4) […]), 1.05.
Turning to `CN(CCNCc1cn(Cc2ccc(Cl)cc2)nn1)CCNc1ccnc2cc(Cl)ccc12.O=C(O)C(F)(F)F` (library stock concentration (final ~1000-fold dilution): 10 mM), the “NF-kB SEAP reporter activity” value in the assay on RAW-Dual [2] (agonist: LPS (TLR4) 0.1 ug/mL) was 2.67; in the assay with RAW-Dual [2] (setting [6]), 0.269; in the assay on RAW-Dual [2] (setting [7]), 1.18; in the assay on RAW-Dual [2] (setting [8]) it was 1.87.
Consider `CCN(CC)Cc1cc(Nc2ccnc3cc(Cl)ccc23)ccc1O.Cl.Cl.O.O` (library stock concentration (final ~1000-fold dilution): 10 mM), for which the “NF-kB SEAP reporter activity” value came out at 0.419 with RAW-Dual [3] (agonist: LPS (TLR4) 0.1 ug/mL), 0.184 in the assay on RAW-Dual [3] (setting [6]), 0.719 in the assay on RAW-Dual [3] (setting [7]) and 0.633 in the assay on RAW-Dual [3] (setting [8]).
Turning to `CN(CCNc1ccnc2cc(Cl)ccc12)CCNc1ccnc2cc(Cl)ccc12.Cl.Cl.Cl` (library stock concentration (final ~1000-fold dilution): 10 mM), the “NF-kB SEAP reporter activity” value worked out at 4.28 in the assay on RAW-Dual [2] (agonist: LPS (TLR4) 0.1 ug/mL), 0.547 in the assay on RAW-Dual [2] (setting [6]), 1.63 in the assay with RAW-Dual [2] (setting [7]) and 2.17 in the assay with RAW-Dual [2] (setting [8]).
Turning to `CCN(CCO)CCCC(C)Nc1ccnc2cc(Cl)ccc12.O=S(=O)(O)O` (stereo unspecified) (library stock concentration (final ~1000-fold dilution): 10 mM water), the “NF-kB SEAP reporter activity” value was found to be 1.41 with RAW-Dual [3] (agonist: LPS (TLR4) 0.1 ug/mL), 0.252 with RAW-Dual [3] (setting [6]), 0.864 in the assay on RAW-Dual [3] (setting [7]) and 0.763 in the assay with RAW-Dual [3] (setting [8]).
In the case of `CN(CCNc1ccnc2cc(Cl)ccc12)CCNc1ccnc2cc(Cl)ccc12.Cl.Cl.Cl`, the “NF-kB SEAP reporter activity” value in the assay with RAW-Dual [1] (setting [4]) is 0.958; in the assay on RAW-Dual [1] (setting [5]), 2.39.
Take `CCN(CC)Cc1cc(Nc2ccnc3cc(Cl)ccc23)ccc1O.Cl.Cl.O.O`: the results for the “NF-kB SEAP reporter activity” value in the assay with RAW-Dual [1] (setting [9]) and with RAW-Dual [1] (setting [10]) were 0.244 and 0.82, respectively.
Regarding `CCN(CCO)CCCC(C)Nc1ccnc2cc(Cl)ccc12.O=S(=O)(O)O` (stereo unspecified), the “NF-kB SEAP reporter activity” value is 0.389 in the assay on RAW-Dual [1] (library stock concentration (final ~1000-fold dilution): 10 mM water, cytotoxicity flag (confluency mask): not cytotoxic, agonist: Imiquimod (TLR7) […]) and 1.3 in the assay on RAW-Dual [1] (library stock concentration (final ~1000-fold dilution): 10 mM water, cytotoxicity flag (confluency mask): not cytotoxic, agonist: MPLA (TLR4) […]).
With `Cc1cc2ncc(C(=O)NCC(C)(C)NCC(=O)N3CCCC3C#N)cn2n1` (stereo unspecified) (library stock concentration (final ~1000-fold dilution): 10 mM), the “NF-kB SEAP reporter activity” value in the assay with RAW-Dual [3] (agonist: LPS (TLR4) 0.1 ug/mL) was determined as 1.57; in the assay on RAW-Dual [3] (setting [6]), 0.997; with RAW-Dual [3] (setting [7]) it was 0.911; with RAW-Dual [3] (setting [8]) it was 0.96.
As for `Cc1cc2ncc(C(=O)NCC(C)(C)NCC(=O)N3CCCC3C#N)cn2n1` (stereo unspecified), the “NF-kB SEAP reporter activity” value in the assay on RAW-Dual [1] (setting [9]) was 0.977; with RAW-Dual [1] (setting [10]), 1.04.
For the compound `COc1ccccc1Nc1nc(-c2sc(NC(C)=O)nc2C)cs1` (library stock concentration (final ~1000-fold dilution): 10 mM), the “NF-kB SEAP reporter activity” value in the assay on RAW-Dual [3] (agonist: LPS (TLR4) 0.1 ug/mL) turned out to be 0.496; in the assay with RAW-Dual [3] (setting [6]), 0.464; in the assay on RAW-Dual [3] (setting [7]), 0.318; in the assay on RAW-Dual [3] (setting [8]), 0.245.
Turning to `COc1ccccc1Nc1nc(-c2sc(NC(C)=O)nc2C)cs1`, the “NF-kB SEAP reporter activity” value stood at 0.623 in the assay on RAW-Dual [1] (setting [9]) and 0.687 in the assay on RAW-Dual [1] (setting [10]).
Turning to `CC(C)(OC1OC(CO)C(O)C(O)C1O)C1Cc2cc3ccc(=O)oc3cc2O1` (stereo unspecified), the “NF-kB SEAP reporter activity” value in the assay on RAW-Dual [1] (setting [9]) was 1.21; with RAW-Dual [1] (setting [10]), 1.19.
As for `CC(C)(OC1OC(CO)C(O)C(O)C1O)C1Cc2cc3ccc(=O)oc3cc2O1` (stereo unspecified) (library stock concentration (final ~1000-fold dilution): 10 mM), the “NF-kB SEAP reporter activity” value worked out at 1.14 with RAW-Dual [3] (agonist: LPS (TLR4) 0.1 ug/mL), 1.31 in the assay with RAW-Dual [3] (setting [6]), 1.27 in the assay with RAW-Dual [3] (setting [7]) and 1.48 in the assay on RAW-Dual [3] (setting [8]).
Take `Cl.O=C1C2CCCCC2C(=O)N1CCCCN1CCN(c2nsc3ccccc23)CC1` (stereo unspecified): the “NF-kB SEAP reporter activity” value with RAW-Dual [1] (setting [10]) worked out at 0.868.
As to `Cl.O=C1C2CCCCC2C(=O)N1CCCCN1CCN(c2nsc3ccccc23)CC1` (stereo unspecified) (library stock concentration (final ~1000-fold dilution): 10 mM), the “NF-kB SEAP reporter activity” value was determined as 0.671 in the assay on RAW-Dual [3] (agonist: LPS (TLR4) 0.1 ug/mL), 0.536 with RAW-Dual [3] (setting [6]), 0.848 with RAW-Dual [3] (setting [7]) and 0.888 in the assay on RAW-Dual [3] (setting [8]).
Consider `Cc1n[nH]c2ccc(-c3cncc(OCC(N)Cc4ccccc4)c3)cc12` (stereo unspecified), for which the “NF-kB SEAP reporter activity” value amounted to 0.904 with RAW-Dual [1] (setting [9]) and 0.967 in the assay with RAW-Dual [1] (setting [10]).
Regarding `Cc1n[nH]c2ccc(-c3cncc(OCC(N)Cc4ccccc4)c3)cc12` (stereo unspecified) (library stock concentration (final ~1000-fold dilution): 10 mM), the “NF-kB SEAP reporter activity” value in the assay on RAW-Dual [3] (agonist: LPS (TLR4) 0.1 ug/mL) came out at 0.198; with RAW-Dual [3] (setting [6]) it was 0.962; in the assay with RAW-Dual [3] (setting [7]), 0.447; in the assay on RAW-Dual [3] (setting [8]) it was 1.01.
Regarding `C=CC1(C)CC(OC(=O)CSCCN(CC)CC)C2(C)C(C)CCC3(CCC(=O)C32)C(C)C1O.O=C(O)/C=C/C(=O)O` (stereo unspecified) (library stock concentration (final ~1000-fold dilution): 10 mM), the “NF-kB SEAP reporter activity” value in the assay with RAW-Dual [3] (agonist: LPS (TLR4) 0.1 ug/mL) was 1.37; in the assay with RAW-Dual [3] (setting [6]), 0.712; in the assay with RAW-Dual [3] (setting [7]) it was 0.821; with RAW-Dual [3] (setting [8]), 0.841.
Take `C=CC1(C)CC(OC(=O)CSCCN(CC)CC)C2(C)C(C)CCC3(CCC(=O)C32)C(C)C1O.O=C(O)/C=C/C(=O)O` (stereo unspecified): the “NF-kB SEAP reporter activity” value with RAW-Dual [1] (setting [10]) came out at 1.13.
Turning to `O=C(/C=C/N1CC2CC1CN2c1ccccn1)c1ccccc1O` (stereo unspecified) (library stock concentration (final ~1000-fold dilution): 10 mM), the “NF-kB SEAP reporter activity” value with RAW-Dual [3] (agonist: LPS (TLR4) 0.1 ug/mL) was 1.01; in the assay with RAW-Dual [3] (setting [6]) it was 0.735; in the assay on RAW-Dual [3] (setting [7]) it was 1.02; with RAW-Dual [3] (setting [8]) it was 1.39.
With `O=C(/C=C/N1CC2CC1CN2c1ccccn1)c1ccccc1O` (stereo unspecified), the entries for the “NF-kB SEAP reporter activity” value with RAW-Dual [1] (setting [9]) and in the assay with RAW-Dual [1] (setting [10]) were 0.829 and 1.03, respectively.
